A selection: hits, their analogues and other compounds. The true share with any hit is near 16%.
miR-21 act – qHTS Assay for Modulators of miRNAs and/orActivators of miR-21; HeLa miR-21 FLuc reporter, luciferase, 48 h; Potency, µM (titrated, usually from 38.3 µM), inactives show at the top dose activity change, positive = activation, most hits filed as activators; 340,000 tested, under 10 active; AID 2288, 2010;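 note: % of control where 0% means no effect; miR-21 action dims this reporter so a rising signal means less miR-21 action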
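HeLa cells endogenously expressing miR-21, stably carrying CMV-driven firefly luciferase with a downstream miR-21 binding site, 2000 cells/well. Titrations up to approximately 40 uM, 48 hours; luciferase luminescence read.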
DT40 TDP1 no CPT – qHTS for Inhibitors of human tyrosyl-DNA phosphodiesterase 1 (TDP1): qHTS in cells in absence of CPT; DT40 Tdp1-/- hTDP1 cells, no CPT, ATP luminescence, 48 h; Potency, µM (doses to about 46.2 µM), without a hit: at the top dose activity change, negative = growth inhibition, actives largely listed as inhibitors; 15% of 420,000 active; AID 686978, 2013; note: potency is the fitted concentration of half-maximal effect; % is set by controls: 0 for no effect and ±100 for the full control effect; nearly all actives have a fitted effect of over 55% in size
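Camptothecin absent (DMSO only). Human TDP1-complemented DT40 knockout cells, 400 cells/well, 37 °C for minimum 48 hr; ATP measured via CellTiter-Glo, 30 min dark incubation, luminescence.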
TDP1 inh – qHTS Assay for Inhibitors of Tyrosyl-DNA Phosphodiesterase (TDP1); Tyrosyl-DNA phosphodiesterase 1 (Homo sapiens), Q9NUW8; recombinant TDP1, AlphaScreen DNA substrate cleavage; Potency, µM (titrated, usually from 130 µM), without a hit: at the top dose activity change, negative = inhibition, hits mostly inhibitors; 0.28% of 350,000 active; AID 485290, 2010; note: potency is the fitted concentration of half-maximal effect; % is set by controls: 0 for no effect and ±100 for the full control effect; nearly all actives have a fitted effect of over 40% in size
Target sequence (Q9NUW8 whole entry, looked up): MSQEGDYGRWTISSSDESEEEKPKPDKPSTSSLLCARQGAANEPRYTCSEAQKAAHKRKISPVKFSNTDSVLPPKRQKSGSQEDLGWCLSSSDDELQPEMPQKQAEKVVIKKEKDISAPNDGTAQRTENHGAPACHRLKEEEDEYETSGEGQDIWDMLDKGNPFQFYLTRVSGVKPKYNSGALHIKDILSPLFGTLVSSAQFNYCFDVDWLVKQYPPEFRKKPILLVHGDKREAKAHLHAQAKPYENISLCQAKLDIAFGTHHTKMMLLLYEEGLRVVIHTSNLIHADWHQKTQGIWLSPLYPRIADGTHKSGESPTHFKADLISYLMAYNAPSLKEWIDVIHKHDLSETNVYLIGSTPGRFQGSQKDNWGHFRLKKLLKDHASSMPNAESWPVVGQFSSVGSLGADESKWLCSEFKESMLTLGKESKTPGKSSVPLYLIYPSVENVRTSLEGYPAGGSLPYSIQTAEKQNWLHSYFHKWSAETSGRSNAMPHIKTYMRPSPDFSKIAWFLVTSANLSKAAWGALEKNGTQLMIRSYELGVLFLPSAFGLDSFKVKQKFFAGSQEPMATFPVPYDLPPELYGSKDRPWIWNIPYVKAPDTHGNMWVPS
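E. coli-derived human Tdp1, 1 nM final. Cpd preinc 15 min RT; substrate 15 nM final, 5 min RT; AS bead mix 10 ug/ml final, 10 min RT. Signal loss = tyrosine-FITC cleavage. No-enzyme wells = max signal.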
TDP1 cell CPT – qHTS for Inhibitors of human tyrosyl-DNA phosphodiesterase 1 (TDP1): qHTS in cells in presence of CPT; Potency, µM (titrated, usually from 46.2 µM), for inactives: at the highest dose activity change, negative = growth inhibition, usual class: inhibitors; chicken DT40 Tdp1-/-;hTDP1 cells + 20 nM CPT, ATP luminescence, 48 h; 12% of 420,000 active; note: potency is the fitted concentration of half-maximal effect; % is set by controls: 0 for no effect and ±100 for the full control effect; nearly all actives have a fitted effect of over 55% in size
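Chicken DT40 Tdp1-/- cells complemented with human TDP1, 400 cells/well, exposed to compounds plus 20 nM camptothecin for at least 48 h at 37 C; viability read as ATP content by CellTiter-Glo luminescence.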
uPA generation – qHTS for Inhibitors of Cell Surface uPA Generation. AID 540303, 2011. 0.31% of 330,000 active. Potency, µM (doses to about 38.3 µM), for inactives: at the highest dose activity change, negative = inhibition, actives largely listed as inhibitors. cell surface uPA generation assay, qHTS; active = well fitted inhibition curve with a large enough effect; inconclusive = small, poorly fitted or top-dose-only effect; inactive = no such curve, though single readings can be large or run the other way; tested in mouse RAW 264.7 cells; note: potency is the fitted concentration of half-maximal effect; % is set by controls: 0 for no effect and ±100 for the full control effect; nearly all actives have a fitted effect of over 55% in size
Numbers without * were called inactive; ? = inconclusive; nt = not tested or not shown; [ ] = another dose, or the depositor's remark. Unless noted, calls come from the whole dose curve; as a rule, active = well fitted curve in the direction sought with a large enough effect; inconclusive = small, poorly fitted or top-dose-only effect, or another doubt; inactive = no such curve, though single readings can be large; an effect the other way counts as inactive or inconclusive.

SMILES	miR-21 act	DT40 TDP1 no CPT	TDP1 inh	TDP1 cell CPT	uPA generation
O=C1NC(=O)N(Cc2ccco2)C(=O)/C1=C/C=C/c1ccco1	4%	9.2µM*	nt	7.3µM*	-14%
CC(C)N1C(=S)SC(C)(C)C1n1oc(=O)n(-c2cccc(Cl)c2)c1=O (stereo unspecified)	-1%	4%	1%	-19%	?
O=C1NC(=O)C(=Cc2ccco2)C(=O)N1	nt	-30%	nt	?	1%
Cc1cccc(-c2nc3ccc(C(=O)N4CCC5(CC4)OCCO5)cc3nc2-c2cccc(C)c2)c1	9%	?	5%	?	-2%
Fc1ccc(C2=CCN(C(c3cccs3)c3nnnn3CCc3ccccc3)CC2)cc1 (stereo unspecified)	2%	?	2%	?	9%
CCCN(CC#CCO)CCC	-5%	-2%	2%	-7%	2%
CC(=NCCN1CCCCC1)c1c(O)[nH]c(=O)[nH]c1=O	-3%	-3%	5%	-17%	4%
N#CCCn1cc(C(=O)Nc2ccccc2Cl)c(-c2ccc(F)cc2)n1	-3%	-2%	1%	8%	2%
CN1C(=O)C(C2c3ccccc3C(=O)N2Cc2ccccc2)C(=O)N(C)C1=O (stereo unspecified)	-7%	10%	0%	4%	2%
Cc1ccc2nc(NC(=O)c3cccn(Cc4ccc(Cl)cc4)c3=O)sc2c1	-2%	2%	9%	-3%	nt
CCOC(=O)[C@]12Cc3cc(C)ccc3[C@H]1N(Cc1ccccc1)C(=O)c1cc(OC)ccc12	nt	21µM*	nt	?	nt
COC(=O)C1C(c2ccccc2)C2C(=O)c3c(OC)cc(OC)cc3O[C@@]12c1ccc(OC)cc1 (stereo partly specified)	nt	nt	10%[21 µM]	nt	nt
CNC(Cc1c[nH]c2ccccc12)C(=O)O (stereo unspecified)	nt	?	-8%[56.1 µM]	?	nt
C[n+]1c2cc(N)ccc2cc2ccc(N)cc21 (tested in a mixture with another compound)	nt	1.8µM*	nt	2.1µM*	nt
C[n+]1c2cc(N)ccc2cc2ccc(N)cc21	nt	2.9µM*	3%[56.1 µM]	3.7µM*	?
CC(c1nc2ccccc2c(=O)[nH]1)N(C)CCOc1ccc(Cl)cc1 (stereo unspecified)	-1%	18µM*	4%	21µM*	4%
Cc1cc(N2CCOCC2)ccc1/C=C1\C(=O)NC(=O)N(c2ccccc2)C1=O	-6%	?	nt	-31%	1%
O=c1[nH]c2ccccc2n1C1CCN(C(CCc2ccccc2)c2nnnn2Cc2ccccc2)CC1 (stereo unspecified)	nt	2.6µM*	nt	2.3µM*	nt
Cc1ccccc1OCC(=O)Nc1ccccc1C(=O)OCc1cc(=O)n2nc(C3CC3)sc2n1	-3%	1.6µM*	1%	1.6µM*	nt
Cc1ccc(O)c(C(=O)c2cc(C(=O)NCCC(C)C)c(=O)n(CCC(C)C)c2)c1	-5%	18µM*	5%	23µM*	-10%
COc1ccc(OC)c([C@@H](O)[C@H](C)N)c1	nt	-15%	nt	-26%	nt
COc1ccc(C)cc1NC(=O)CN1CCN(CC(=O)Nc2ccccc2F)CC1	-4%	15µM*	0%	23µM*	5%
O=C(C1CC(c2ccc(F)cc2)=NO1)N1CCC2(CC1)OCCO2 (stereo unspecified)	-47%	-2%	0%	0%	2%
CCn1cc(C(=O)NCCc2ccc(OC)c(OC)c2)c(=O)c2cc(S(=O)(=O)N(C)C3CCCCC3)ccc21	22%	?	2%	?	nt
C[C@@H]1CN([C@@H](C)CO)C(=O)CCCn2nncc2CO[C@H]1CN(C)C(=O)Oc1ccccc1	nt	-16%	nt	4%	nt
SMILES	miR-21 act	DT40 TDP1 no CPT	TDP1 inh	TDP1 cell CPT	uPA generation
Cc1ccc(-n2nc3c(N4CCC(C(=O)NCCc5ccccc5)CC4)nnc(C)c3c2C)cc1	2%	5.8µM*	-3%	4.6µM*	nt
CCOC(=O)CCCc1cc[c]([Sb](=[O])([OH])[OH])cc1	nt	-8%	0.25µM*	-6%	nt
O=C(Nc1ccc(Cl)c(C(F)(F)F)c1)NC1CC2CCCC(C1)N2Cc1ccccc1 (stereo unspecified)	?	13µM*	5%	18µM*	0%
COc1ccc(CC2C(=O)NC(C)C(=O)N(C)C3C(=O)N(C)C(Cc4ccc(O)c(c4)Oc4ccc(cc4)C3O)C(=O)NC(C)C(=O)NC(C)C(=O)N2C)cc1 (stereo unspecified)	nt	0.021µM*	nt	0.016µM*	-11%
CCOC(=O)[C@]12Cc3cc(Cl)ccc3[C@H]1N(Cc1ccccc1)C(=O)c1ccccc12	nt	?	nt	10µM*	?
COc1cccc(NC(=O)c2cccn(Cc3ccccc3C)c2=O)c1	2%	26µM*	-3%	?	nt
C[C@H](CO)N1C[C@H](C)[C@@H](CN(C)Cc2ccc(Cl)c(Cl)c2)Oc2c(NC(=O)C3CC3)cccc2C1=O	nt	23µM*	1%	16µM*	?
CCOP(=O)(OCC)C(NC(=O)c1cccc(C)c1)C(Cl)(Cl)Cl (stereo unspecified)	-2%	-1%	6%	17%	8%
Cc1ccc(C(C#N)=Cc2ccc3c(c2)OCO3)cc1	nt	12µM*	nt	?	nt
O=C1NC(=O)N(c2ccccc2)C(=O)/C1=C/C=C/c1ccco1	20%	4.6µM*	nt	4.6µM*	10µM*
CN(C)c1ccc(/C=C/C=C2/C(=O)NC(=O)N(c3ccccc3)C2=O)cc1	-5%	4.1µM*	3%	2.9µM*	4%
Cc1ccc(N)cc1N	nt	6%	2%	4%	4%
C[C@@H]1CN([C@H](C)CO)C(=O)c2cc(NC(=O)Nc3ccc(C(F)(F)F)cc3)ccc2O[C@H]1CN(C)S(=O)(=O)c1cccs1	nt	?	3%	?	?
C(=C\c1ccccc1)/CN1CCN(CCOC(c2ccccc2)c2ccccc2)CC1	nt	4.6µM*	21%	3.7µM*	nt
COC(=O)C1=C(c2ccc3ccccc3c2)C[C@@H]2CC[C@H]1N2C(=O)NC1CC1	nt	9.2µM*	0%	15µM*	3%

Screening data (PubChem BioAssay)
